Results reported in PubChem BioAssay (EPA / NIEHS).
Several values for one entry are separate records, joined by “and”; a condition that tells them apart may be missing. Equal entries are not always repeated. Inconclusive results are not listed. Some structures have more than one record in an assay (separate samples or runs), and their calls can disagree. Activity calls are given as the source filed them. Rule for the calls, unless noted: active = hit-call score of the fitted dose curve at least 0.9, where 1 is the maximum; inactive = score below 0.9.

What was measured:
[1] = CCTE_Shafer_MEA_dev_active_electrodes_number: CCTE's Neural Network Formation Assay for Number of Active Electrodes, Shafer Lab (AID 2284040; active = hit-call score of the fitted dose curve at least 0.9, where 1 is the maximum;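 for AC50: potency for loss of active electrodes versus DMSO so lower counts are hits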)
Summary of the method: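 Rat cortical primary cultures, 1.5 x 10^5 cells/well, PEI-coated MEA, laminin drop. Continuous exposure DIV 0–12; full media/compound change DIV 5, 9. Readout: electrodes with mean firing ≥5 spikes/min; AUC across days; loss vs DMSO.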

[2] = CCTE_Shafer_MEA_dev_per_burst_interspike_interval: CCTE's Neural Network Formation Assay for Burst Interspike Interval, Shafer Lab (AID 2284044);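 note: mean spike spacing inside bursts as AUC over recordings on days 5 7 9 12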;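 for AC50: potency for a decrease of within-burst interspike interval below DMSO level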
Summary of the method: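 Developmental network-formation MEA in primary rat cortical cultures with exposure spanning days 0–12. Within-burst ISI is averaged per well and integrated across recording days by area under the curve, with DMSO as negative control baseline.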

[3] = CCTE_Shafer_MEA_dev_burst_duration_mean: CCTE's Neural Network Formation Assay for Mean Burst Duration, Shafer Lab (AID 2284045);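 for AC50: curve fitted for loss meaning shorter burst duration than DMSO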
Summary of the method: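 Primary rat cortical neurons on 48-well 16-electrode MEA plates, exposed from day 0 with renewal at DIV 5 and 9; spontaneous activity recorded on days 5, 7, 9, 12. Well-mean burst duration across bursting electrodes, collapsed as trapezoidal AUC; DMSO baseline.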

[4] = CCTE_Shafer_MEA_dev_interburst_interval_mean: CCTE's Neural Network Formation Assay for Mean Interburst Interval, Shafer Lab (AID 2284046);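 note: well-mean interburst interval of bursting electrodes as AUC over four recording days; curve fitted for decrease in interburst interval relative to DMSO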
Summary of the method: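 Primary rat cortical neurons on PEI-coated 48-well MEA plates (laminin added with cells at plating) (16 electrodes/well), exposed from plating day 0 with renewal at DIV 5 and 9. Mean inter-burst interval averaged over bursting electrodes, AUC across days 5, 7, 9, 12; DMSO baseline.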

[5] = CCTE_Shafer_MEA_dev_inter_network_spike_interval_mean: CCTE's Neural Network Formation Assay for Mean Inter-network Spike Interval, Shafer Lab (AID 2284047);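 for AC50: potency for a decrease in mean inter-network spike interval below DMSO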
Summary of the method: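 Mean time between consecutive network-spike peaks, recorded extracellularly (adaptive spike detection) on DIV 5, 7, 9 and 12, summarized as trapezoidal AUC. Rat cortical cultures on MEAs dosed continuously days 0–12, re-dosed at feeds; loss-of-signal fit relative to DMSO.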

[6] = CCTE_Shafer_MEA_dev_network_spike_number: CCTE's Neural Network Formation Assay for Number of Network Spikes, Shafer Lab (AID 2284048);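 note: synchronized bursts across electrodes counted on days 5 7 9 12 and integrated as AUC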;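 for AC50: fit as a loss of signal meaning fewer network spikes than DMSO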
Summary of the method: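 Primary rat cortical neurons on PEI/laminin 48-well MEA plates, dosed from plating day 0 for 12 days, renewed at DIV 5 and 9. Network spike counts recorded DIV 5, 7, 9, 12, collapsed as trapezoidal AUC; DMSO baseline.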

[7] = tested on: DIO2 (gene 1734); experiment: CCTE_GLTED_hDIO2: CCTE's human Deiodinase 2 (DIO2) Inhibition Assay, Great Lakes Toxicology and Ecology Division (GLTED) Lab (AID 2284050; active = hit-call score of the fitted dose curve at least 0.9, where 1 is the maximum)
Summary of the method: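 In this cell-free test, chemicals are exposed to human deiodinase type 2 for 3 hours. Released iodide is determined spectrophotometrically via the Sandell-Kolthoff method, and signal loss relative to DMSO is fitted.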

[8] = CCTE_Shafer_MEA_dev_spike_duration_mean: CCTE's Neural Network Formation Assay for Mean Spike Duration, Shafer Lab (AID 2284051);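 note: mean network spike duration pooled as area under curve over DIV 5 to 12 recordings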;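 for AC50: potency for a decrease in mean network spike duration versus DMSO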
Summary of the method: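 Spontaneous activity was recorded on days 5, 7, 9 and 12 from rat cortical cultures grown on microelectrode arrays and dosed continuously from day 0, with media and compound renewed after the DIV 5 and 9 recordings. Network-spike duration was collapsed by area under the curve.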

[9] = CCTE_Shafer_MEA_dev_network_spike_duration_std: CCTE's Neural Network Formation Assay for Standard Deviation of Network Spike Duration, Shafer Lab (AID 2284052);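 note: hits are decreases in network spike duration SD versus DMSO vehicle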
Summary of the method: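 Network spike duration variability was collapsed across recordings on days 5, 7, 9 and 12 by trapezoidal area-under-curve and fitted downward against DMSO. Cultures were rat cortical neurons on PEI-coated MEA plates, dosed continuously from plating, refed with compound DIV 5/9.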

[10] = CCTE_Shafer_MEA_dev_per_network_spike_spike_number_mean: CCTE's Neural Network Formation Assay for Mean Number of Spikes in a Network Spike, Shafer Lab (AID 2284053);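 for AC50: fitted as decrease in spikes per network spike relative to DMSO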
Summary of the method: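 Mean spike count within each network spike, taken in a 0.05 s window at its peak, was recorded on days 5, 7, 9 and 12 and integrated as trapezoidal area under the curve. Rat cortical cultures on MEA plates received continuous compound from day 0, refreshed at medium changes on DIV 5 and 9.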

[11] = CCTE_Shafer_MEA_dev_per_network_spike_spike_percent: CCTE's Neural Network Formation Assay for Percent of Spikes in a Network Spike, Shafer Lab (AID 2284054)
Summary of the method: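 Rat primary cortical neurons were grown on 48-well MEA plates (16 electrodes/well), exposed from plating day 0 through day 12, with treatment renewed on DIV 5 and 9. Percent of spikes within 0.05 s network-spike peaks was measured, summarised as AUC across days 5, 7, 9, 12.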

[12] = tested on: DIO3 (gene 1735); experiment: CCTE_GLTED_hDIO3: CCTE's human Deiodinase 3 (DIO3) Inhibition Assay, Great Lakes Toxicology and Ecology Division (GLTED) Lab (AID 2284055; active = hit-call score of the fitted dose curve at least 0.9, where 1 is the maximum;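 note: potency is for inhibition seen as loss of released iodide signal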)
Summary of the method: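 Enzyme activity is tracked as iodide release from substrate by recombinant human DIO3 over 3 h with chemical present. A second Sandell-Kolthoff step converts iodide to an absorbance signal, fitted relative to DMSO.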

[13] = UKN5_HCS_SBAD2_cell_viability: Viability Assessment in the University of Konstanz (UKN) Leist Lab Neurite Outgrowth Assay in human iPSC-derived immature Dorsal Root Ganglia Neurons (UKN5) (AID 2284056)
Summary of the method: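 iPSC-derived immature peripheral neurons (SBAD2) seeded on Matrigel with CHIR99021, SU5402 and DAPT, dosed 1 h later for 24 h. Viability from Hoechst H-33342 and calcein-AM live staining, high-content imaging; bidirectional fit versus DMSO.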

[14] = CCTE_Shafer_MEA_acute_AB: CCTE's Alamar Blue Assay for Cytotoxicity in the Neural Acute Assay, Shafer Lab (AID 2284069; active = hit-call score of the fitted dose curve at least 0.9, where 1 is the maximum;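 note: active compounds lower the viability signal compared with DMSO wells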)
Summary of the method: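 Resazurin reduction (CellTiter Blue, 1:6 in fresh medium) read at ex 544/em 590 nm marks viability loss relative to DMSO. Cells: primary rat cortical neuron networks on microelectrode arrays, treated after baseline recording at 13 or 15 days in vitro.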

[15] = UKN5_HCS_SBAD2_neurite_outgrowth: University of Konstanz (UKN) Leist Lab Neurite Outgrowth Assay in human iPSC-derived immature Dorsal Root Ganglia Neurons (UKN5) (AID 2284070); conditions: actives raise or lower the signal
Summary of the method: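 SBAD2 neurons, 24 h compound treatment, calcein-AM neurite area via HCS imaging; DMSO baseline, gain or loss of signal.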

[16] = CCTE_Shafer_MEA_dev_AB: CCTE's Alamar Blue Assay for Cytotoxicity in the Neural Network Formation Assay, Shafer Lab (AID 2284083; active = hit-call score of the fitted dose curve at least 0.9, where 1 is the maximum;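 note: resazurin reduction fluorescence as viability of cultured neurons; twelve days of exposure from plating with re-dosing on DIV 5 and 9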)
Summary of the method: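 Resazurin fluorescence, relative to DMSO, gauges viability after twelve days of exposure that began at plating of rat cortical neurons (1.5 x 10^5 cells/well, 48-well MEA); treatment renewed with full medium exchange on DIV 5 and 9.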

[17] = CCTE_Shafer_MEA_acute_LDH: CCTE's Lactate Dehydrogenase Assay for Cytotoxicity in the Neural Acute Assay, Shafer Lab (AID 2284086; active = hit-call score of the fitted dose curve at least 0.9, where 1 is the maximum;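 note: active means LDH release rises above DMSO vehicle level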)
Summary of the method: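 Released lactate dehydrogenase, read at 490 nm, indicated cytotoxicity after acute 40-min compound treatment of rat cortical neuron networks grown on 48-well MEA plates.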

In the case of `CC[C@H](C)[C@H]1O[C@]2(C=C[C@@H]1C)C[C@@H]1C[C@@H](C/C=C(\C)[C@@H](O[C@H]3C[C@H](OC)[C@@H](O[C@H]4C[C@H](OC)[C@@H](NC)[C@H](C)O4)[C@H](C)O3)[C@@H](C)/C=C/C=C3\CO[C@@H]4[C@H](O)C(C)=C[C@@H](C(=O)O1)[C@]34O)O2`, the AC50 [1] is reported as 55 nM (active) and 4.37 nM (active), the AC50 [2] is reported as 44.7 nM (active) and 5.36 nM (active) and the AC50 [3] is reported as 20.1 nM (active) and 1.89 nM (active). The AC50 [4] was 220 nM (active) and 2.96 nM (active), the AC50 [5] was 160 nM (active) and the outcome [5] was “inactive”. The AC50 [6] was 47.4 nM (active) and 4.79 nM (active), the AC50 [7] was 31.3 µM (active) and the AC50 [8] was 13 nM (active) and 2.69 nM (active). The AC50 [9] was 5.01 nM (active) and 3.04 nM (active), the AC50 [10] was 55.1 nM (active) and 5.93 nM (active) and the AC50 [11] was 0.517 µM (active). For the same compound, the outcome [11] was “inactive”, the AC50 [12] was 33.6 µM (active) and the AC50 [13] was 1.52 µM (active). The AC50 [14] was 20 µM (active), the outcome [14] was “inactive” and the AC50 [15] was 1.12 µM (active). For the same compound, the AC50 [16] was 656 nM (active) and the outcome [17] was “inactive”.

In the case of `CCOP(=S)(OCC)Oc1ccc([N+](=O)[O-])cc1`, the outcome [1] is reported as “inactive”, the outcome [2] is reported as “inactive” and the outcome [3] is reported as “inactive”. For the same compound, the outcome [4] was “inactive”, the outcome [5] was “inactive” and the outcome [6] was “inactive”. For the same compound, the outcome [8] was “inactive”, the outcome [9] was “inactive” and the outcome [10] was “inactive”. For the same compound, the outcome [11] was “inactive” and the outcome [16] was “inactive”.

With `S=C1NCCN1` the AC50 [1] was 3.82 µM (active), the outcome [2] was “inactive” and the outcome [3] was “inactive”. For the same compound, the outcome [4] was “inactive”, the outcome [5] was “inactive” and the outcome [6] was “inactive”. The AC50 [8] was 5.64 µM (active), the outcome [9] was “inactive” and the outcome [10] was “inactive”. For the same compound, the outcome [11] was “inactive” and the outcome [16] was “inactive”.

With `CSC1=N[C@@](C)(c2ccccc2)C(=O)N1Nc1ccccc1` the outcome [1] was “inactive”, the outcome [2] was “inactive” and the outcome [3] was “inactive”. The outcome [4] was “inactive”, the outcome [5] was “inactive” and the outcome [6] was “inactive”. The outcome [8] was “inactive”, the outcome [9] was “inactive” and the outcome [10] was “inactive”. The outcome [11] was “inactive”, the outcome [13] was “inactive” and the outcome [14] was “inactive”. The outcome [15] was “inactive”, the outcome [16] was “inactive” and the outcome [17] was “inactive”.

In the case of `CCOP(=S)(OCC)Oc1cc(C)nc(C(C)C)n1`, the AC50 [1] is reported as 75.9 µM (active), the outcome [2] is reported as “inactive” and the outcome [3] is reported as “inactive”. The outcome [4] was “inactive”, the outcome [5] was “inactive” and the outcome [6] was “inactive”. For the same compound, the outcome [8] was “inactive”, the outcome [9] was “inactive” and the AC50 [10] was 16.1 µM (active). The outcome [10] was “inactive”, the AC50 [11] was 77 µM (active) and the outcome [11] was “inactive”. The AC50 [16] was 50000 nM (active) and the outcome [16] was “inactive”.

For `CCc1cnc(C2=NC(C)(C(C)C)C(=O)N2)c(C(=O)O)c1` (stereo not given), the outcome [14] was “inactive”.

For `FC(F)C(F)(F)OCC(Cn1cncn1)c1ccc(Cl)cc1Cl` (stereo not given), the outcome [14] was “inactive”.

In the case of `Cc1ccn2nc(S(=O)(=O)Nc3c(F)cccc3F)nc2n1`, the outcome [14] is reported as “inactive” and the outcome [17] is reported as “inactive”.

With `C[Si](Cn1cncn1)(c1ccc(F)cc1)c1ccc(F)cc1` the AC50 [1] was 4.26 µM (active), the outcome [2] was “inactive” and the outcome [3] was “inactive”. For the same compound, the outcome [4] was “inactive”, the outcome [5] was “inactive” and the outcome [6] was “inactive”. The AC50 [8] was 5.85 µM (active), the outcome [9] was “inactive” and the outcome [10] was “inactive”. The AC50 [11] was 20.1 µM (active), the outcome [14] was “inactive” and the outcome [16] was “inactive”. The outcome [17] was “inactive”.

With `C=C(C)[C@H]1Cc2c(ccc3c2O[C@@H]2COc4cc(OC)c(OC)cc4[C@@H]2C3=O)O1` the AC50 [1] was 25.2 nM (active) and 14.1 nM (active), the AC50 [2] was 36.4 nM (active) and 32.6 nM (active) and the AC50 [3] was 29.8 nM (active) and 31 nM (active). For the same compound, the AC50 [4] was 41.4 nM (active) and 31.6 nM (active), the AC50 [5] was 20.1 nM (active) and 26.2 nM (active) and the AC50 [6] was 14 nM (active) and 10.7 nM (active). For the same compound, the outcome [7] was “inactive”, the AC50 [8] was 35.4 nM (active) and 21.1 nM (active) and the AC50 [9] was 27.7 nM (active) and 14.6 nM (active). For the same compound, the AC50 [10] was 0.0145 µM (active), the AC50 [11] was 16.8 nM (active) and 13.3 nM (active) and the AC50 [12] was 2.39 µM (active). For the same compound, the outcome [14] was “inactive”, the AC50 [16] was 38.4 nM (active) and 57.1 nM (active) and the outcome [17] was “inactive”.

For `CCCOCC(=Nc1ccc(Cl)cc1C(F)(F)F)n1ccnc1`, the AC50 [7] was 2.92 µM (active), the AC50 [12] was 2.38 µM (active) and the outcome [14] was “inactive”. The outcome [17] was “inactive”.

With `CCOC(=O)CC(SP(=O)(OC)OC)C(=O)OCC` (stereo not given) the outcome [2] was “inactive”, the outcome [3] was “inactive” and the outcome [4] was “inactive”. The outcome [5] was “inactive”, the outcome [6] was “inactive” and the outcome [8] was “inactive”. The outcome [9] was “inactive”, the outcome [10] was “inactive” and the outcome [11] was “inactive”. For the same compound, the outcome [13] was “inactive”, the outcome [14] was “inactive” and the outcome [15] was “inactive”.

For `CCOP(=O)(OCC)Oc1cc(C)nc(C(C)C)n1`, the outcome [1] was “inactive”, the outcome [2] was “inactive” and the outcome [3] was “inactive”. The outcome [4] was “inactive”, the outcome [5] was “inactive” and the outcome [6] was “inactive”. For the same compound, the outcome [8] was “inactive”, the outcome [9] was “inactive” and the outcome [10] was “inactive”. The outcome [11] was “inactive” and the outcome [16] was “inactive”.
